Measurements reported in PubChem BioAssay (NCI).
Compounds without any hit were thinned out: in the full panel of roughly 83,000, 20% have a hit.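 Assay: single dose, 48 h. Readout: percent growth (0 = no net growth; negative = cell death). Active: <10.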 Values without a mark were called inactive. Activity calls are given as the source filed them.

Key:
Experiment in all cases: NCI-60 one-dose screen, 48 h (100 = growth as untreated, 0 = no growth, -100 = all killed)
Conditions in all cases: 10 µM unless noted
[1] = test system: SK-MEL-2 melanoma
[2] = test system: EKVX NSCLC
[3] = test system: SN12C renal
[4] = test system: UO-31 renal
[5] = test system: TK-10 renal
[6] = test system: ACHN renal
[7] = test system: CAKI-1 renal
[8] = test system: A498 renal
[9] = test system: CCRF-CEM leukemia
[10] = test system: MOLT-4 leukemia
[11] = test system: SR leukemia
[12] = test system: RPMI-8226 leukemia
[13] = test system: OVCAR-8 ovarian
[14] = test system: OVCAR-5 ovarian
[15] = test system: OVCAR-4 ovarian
[16] = test system: SK-OV-3 ovarian
[17] = test system: IGROV1 ovarian
[18] = test system: OVCAR-3 ovarian
[19] = test system: HS 578T breast
[20] = test system: NCI/ADR-RES ovarian

| Compound | growth [1] | growth [2] | growth [3] | growth [4] | growth [5] | growth [6] | growth [7] | growth [8] | growth [9] | growth [10] | growth [11] | growth [12] | growth [13] | growth [14] | growth [15] | growth [16] | growth [17] | growth [18] | growth [19] | growth [20] |
| --- | --- | --- | --- | --- | --- | --- | --- | --- | --- | --- | --- | --- | --- | --- | --- | --- | --- | --- | --- | --- |
| COC(=O)[C@H]1CCCN1C[C@@H](O)CN1C(=O)/C(=C\c2cc(OC)c(OC)c(OC)c2)c2ccccc21 | 94.3% | 104% | 98.2% | 82.1% | 102% | 105% | 93.1% | 113% | 93.9% | 81.6% | 78% | 91.4% | 92.1% | 123% | 90.6% | 108% | 102% | 105% | 99.6% | 102% |
| COc1ccc(-c2cc(-c3ccc(Cl)cc3)c(C#N)c(=O)n2CCCCC(=O)Nc2ccccc2N)cc1 | 79.7% | 47.3% | 42.3% | 33.4% | 102% | 51.6% | 1.45% (active) | 20.9% | 42.5% | 47.8% | 15.5% | 0.147% (active) | 42.8% | 58.6% | 66.5% | 78% | 47.4% | 69.5% | 75.7% | 37.3% |
| CCCCNc1ccc(C#N)c(OCCN(CC)CC)c1 | 105% | 98.7% | 105% | 84.6% | 108% | 101% | 98.6% | 117% | 94.8% | 88.2% | 93.8% | 93.3% | 100% | 97.4% | 105% | 102% | 105% | 109% | 123% | 98.4% |
| COc1ccc(OC)c(-c2c(C#N)c(-c3cccs3)nc3c2c(-c2ccccc2)nn3-c2ccccc2)c1 | 107% | 99.7% | 99.3% | 97.1% | 108% | 102% | 91.9% | 103% | 99.7% | 99.4% | 106% | 106% | 101% | 103% | 111% | 93.2% | 99.2% | 114% | 87.7% | 107% |
| CCOC(=O)c1c2c(n3ccc(C)cc13)C(=O)c1ccccc1C2=O | 90.2% | 91.2% | 95.8% | 60.6% | 103% | 96.4% | 80.1% | 83.8% | 99.9% | 89.9% | 84.8% | 98% | 86.1% | 109% | 101% | 103% | 78% | 88.2% | 93.3% | 95% |
| COc1ccc(-c2csc(N(C(=O)N3CCN(c4cc5c(cc4F)c(=O)c(C(=O)O)cn5C4CC4)CC3)c3ccccc3)n2)cc1 | 0.424% (active) | 15.8% | 6.41% (active) | 4.2% (active) | 32.1% | -62.5% (active) | 6% (active) | 3.67% (active) | 24.9% | 16% | 10.4% | 16% | 15.5% | 12.8% | 33.3% | 21.8% | 17.1% | 8.09% (active) | 40.3% | 11.8% |
| CCOC(=O)c1c(C)c2c(n1C)CSc1cc(C(=O)c3ccccc3)c(=O)[nH]c1-2 | 122% [100 µM] | 71.8% [100 µM] | 103% [100 µM] | 84.7% [100 µM] | 103% [100 µM] | 84.9% [100 µM] | 66% [100 µM] | 87.7% [100 µM] | 106% [100 µM] | 87.3% [100 µM] | 88.3% [100 µM] | 82.3% [100 µM] | 106% [100 µM] | 95.8% [100 µM] | 92.4% [100 µM] | 99.4% [100 µM] | 104% [100 µM] | 108% [100 µM] | 90.8% [100 µM] | 91.6% [100 µM] |
| CO[C@]12C=C/C(=C(/C(=O)OCc3cccnc3)C(=O)CCCCCCCC[C@@]3(OC)C=C/C(=C(/C(=O)OCc4cccnc4)C(=O)CCCCCCCC1)O3)O2 | 21.4% | 12.8% | 5.99% (active) | -10.7% (active) | 39% | -19.3% (active) | 22.9% | 1.93% (active) | 1.38% (active) | -2.22% (active) | -9.1% (active) | -9.22% (active) | 19.9% | -5.24% (active) | 11% | 57.4% | 2.68% (active) | -19.3% (active) | 37% | 36.3% |
| CC1=Nc2cnc(Nc3ccc(OCCN4CCCC4)cc3)nc2Nc2ccccc21 | 55.9% | 75.1% | 61.1% | 17.3% | 63.6% | 28.7% | 20.9% | -7.76% (active) | 86.3% | 34.5% | 58.1% | 78% | 80.6% | 74% | 62.9% | 43.8% | 23.1% | 76.4% | 41.5% | 82.7% |
| CCN1C(=O)N(CC)C2C1NN=c1s/c(=C\c3ccc(Cl)cc3Cl)c(=O)n12 (stereo not given) | 45.7% | 50.1% | 21.5% | 35.9% | 67.7% | 26.7% | 21.1% | 16.9% | 9.4% (active) | 12.9% | 12.3% | 16.5% | 10.8% | 28.2% | 46.1% | 29.2% | 13.4% | -43.3% (active) | 15.8% | 5.65% (active) |
| Cc1oc(-c2ccc(Cl)cc2)nc1/C=C/C(=O)c1ccccc1 | 100% | 95% | 95.6% | 83.9% | 122% | 101% | 91.9% | 101% | 97% | 92.3% | 93.7% | 90.9% | 98.7% | 115% | 79.4% | 100% | 93% | 97.5% | 100% | 104% |
| CCNc1nc(-c2ccc(Cl)c(OC)c2)c(-c2ccnc(NCCCNS(=O)(=O)c3ccc(Cl)cc3)n2)s1 | -27.1% (active) | 75.4% | 66.5% | 64.9% | 43.7% | 74.1% | 59% | 66.8% | 31.6% | 22.2% | 43.4% | 45.9% | 51% | 87.6% | 83% | 42.1% | 56.1% | 81.2% | 64.3% | 77.6% |
| CCCCN1C(=O)/C(=c2\sc3n(c2=O)C2C(NN=3)N(CC)C(=O)N2CC)c2ccccc21 (stereo not given) | 21.9% | 52.1% | 19.3% | 18.4% | 55.9% | 23.9% | 18.1% | -2.15% (active) | 7.34% (active) | 11.1% | 11% | 4.61% (active) | -12.5% (active) | 25.8% | 37.5% | 24.5% | 2.64% (active) | -31.5% (active) | 6.5% (active) | -9.17% (active) |
| CC(=O)Nc1nc2ccc(NS(=O)(=O)c3cccc4c(N(C)C)cccc34)cc2[nH]1 | 80.8% | 75.9% | 69.8% | 68.4% | 102% | 75.7% | 42.7% | 2.64% (active) | 47.9% | 59.4% | 24.8% | 43.3% | 85.4% | 84.4% | 76.9% | 88.1% | 51.5% | 41.1% | 52.3% | 97.7% |
| C=CCn1c(SCC(=O)NCc2cc(C)c(O)c(C)c2)nc2ccc(Cl)cc2c1=O | 101% | 111% | 107% | 74.6% | 113% | 98.9% | 112% | 106% | 86.3% | 81.6% | -34.1% (active) | -100% (active) | 106% | 88.4% | 86.2% | 109% | 65% | 101% | 98.7% | 97.1% |
